Experimental data from PMC11006913.
Where a chain is given by its changes, count along the chain named.

Legend:
Assay in all cases: PBM; 200 nM protein, PBS
Settings in all cases: dsDNA, one strand shown
CRX [1] = biological target: CRX (Homo sapiens, UniProt O43186 26-111)
HOXB9 [2] = biological target: HOXB9 (Homo sapiens, UniProt P17482 171-250, T197M)
SIX6 [3] = biological target: T1, SIX6 (Homo sapiens, UniProt O95475 114-200, L167I)
T1 sequence: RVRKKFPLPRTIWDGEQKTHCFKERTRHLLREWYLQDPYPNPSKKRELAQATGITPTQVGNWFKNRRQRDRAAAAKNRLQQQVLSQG

SIX6 [4] = biological target: T2, SIX6 (Homo sapiens, UniProt O95475 114-200, L143V)
T2 sequence: T1 sequence with L30V, I54L

SIX6 [5] = biological target: T3, SIX6 (Homo sapiens, UniProt O95475 114-200, H141N)
T3 sequence: T1 sequence with H28N, I54L

SIX6 [6] = biological target: T4, SIX6 (Homo sapiens, UniProt O95475 114-200, T165P)
T4 sequence: T1 sequence with T52P, I54L

SIX6 [7] = biological target: T5, SIX6 (Homo sapiens, UniProt O95475 114-200, L167M)
T5 sequence: T1 sequence with I54M

SIX6 [8] = biological target: T6, SIX6 (Homo sapiens, UniProt O95475 114-200, L143M)
T6 sequence: T1 sequence with L30M, I54L

SIX6 [9] = biological target: T7, SIX6 (Homo sapiens, UniProt O95475 114-200, L143I)
T7 sequence: T1 sequence with L30I, I54L

SIX6 [10] = biological target: T8, SIX6 (Homo sapiens, UniProt O95475 114-200, T165G)
T8 sequence: T1 sequence with T52G, I54L

HOXA2 [11] = biological target: HOXA2 (Homo sapiens, UniProt O43364 129-215, R185T)
HOXB9 [12] = biological target: HOXB9 (Homo sapiens, UniProt P17482 171-250)
SIX6 [13] = biological target: T9, SIX6 (Homo sapiens, UniProt O95475 114-200, T139Q)
T9 sequence: T1 sequence with T26Q, I54L

CRX [14] = biological target: CRX (Homo sapiens, UniProt O43186 26-111, E42D)
ALX3 [15] = biological target: ALX3 (Homo sapiens, UniProt O95076 139-225, N203Q)
SIX6 [16] = biological target: T10, SIX6 (Homo sapiens, UniProt O95475 114-200, T165A)
T10 sequence: T1 sequence with T52A, I54L

HOXA2 [17] = biological target: HOXA2 (Homo sapiens, UniProt O43364 129-215, R185K)
SIX6 [18] = biological target: T11, SIX6 (Homo sapiens, UniProt O95475 114-200, L167V)
T11 sequence: T1 sequence with I54V

ALX3 [19] = biological target: ALX3 (Homo sapiens, UniProt O95076 139-225)
SIX6 [20] = biological target: T12, SIX6 (Homo sapiens, UniProt O95475 114-200)
T12 sequence: T1 sequence with I54L

ALX3 [21] = biological target: ALX3 (Homo sapiens, UniProt O95076 139-225, L168Q)
SIX6 [22] = biological target: T13, SIX6 (Homo sapiens, UniProt O95475 114-200, T165I)
T13 sequence: T1 sequence with T52I, I54L

HOXB9 [23] = biological target: HOXB9 (Homo sapiens, UniProt P17482 171-250, R186Q)
ALX3 [24] = biological target: ALX3 (Homo sapiens, UniProt O95076 139-225, L168V)
HOXA2 [25] = biological target: HOXA2 (Homo sapiens, UniProt O43364 129-215, Y150S)
CRX [26] = biological target: CRX (Homo sapiens, UniProt O43186 26-111, R41L)
ALX3 [27] = biological target: ALX3 (Homo sapiens, UniProt O95076 139-225, N203S)
HOXA2 [28] = biological target: HOXA2 (Homo sapiens, UniProt O43364 129-215)
VENTX [29] = biological target: T14, VENTX (Homo sapiens, UniProt O95231 78-163, R121Q)
T14 sequence: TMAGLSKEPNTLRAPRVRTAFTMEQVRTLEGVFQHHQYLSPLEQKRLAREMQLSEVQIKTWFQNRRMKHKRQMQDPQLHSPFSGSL

VENTX [30] = biological target: T15, VENTX (Homo sapiens, UniProt O95231 78-163)
T15 sequence: T14 sequence with Q44R

VENTX [31] = biological target: T16, VENTX (Homo sapiens, UniProt O95231 78-163, Y115F)
T16 sequence: T14 sequence with Y38F, Q44R

HOXA4 = HOXA4 (Homo sapiens, UniProt Q00056 201-287, R217L)
HOXA4, sequence (Q00056 201-287 R217L): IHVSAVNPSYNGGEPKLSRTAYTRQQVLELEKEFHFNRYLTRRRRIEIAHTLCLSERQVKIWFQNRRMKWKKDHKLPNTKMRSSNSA

CRX (Homo sapiens, UniProt O43186 26-111), sequence (O43186 26-111): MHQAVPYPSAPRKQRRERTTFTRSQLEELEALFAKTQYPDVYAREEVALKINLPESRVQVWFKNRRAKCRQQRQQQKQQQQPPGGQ
CRX (Homo sapiens, UniProt O43186 26-111, R41L), sequence (O43186 26-111 R41L): as the sequence (O43186 26-111) above, with R16L counted along it
CRX (Homo sapiens, UniProt O43186 26-111, E42D), sequence (O43186 26-111 E42D): as the sequence (O43186 26-111) above, with E17D counted along it
HOXA2 (Homo sapiens, UniProt O43364 129-215), sequence (O43364 129-215): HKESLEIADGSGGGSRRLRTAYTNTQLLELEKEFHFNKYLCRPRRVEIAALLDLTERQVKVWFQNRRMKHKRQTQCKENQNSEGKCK
HOXA2 (Homo sapiens, UniProt O43364 129-215, Y150S), sequence (O43364 129-215 Y150S): as the sequence (O43364 129-215) above, with Y22S counted along it
HOXA2 (Homo sapiens, UniProt O43364 129-215, R185K), sequence (O43364 129-215 R185K): as the sequence (O43364 129-215) above, with R57K counted along it
ALX3 (Homo sapiens, UniProt O95076 139-225, N203Q), sequence (O95076 139-225 N203Q): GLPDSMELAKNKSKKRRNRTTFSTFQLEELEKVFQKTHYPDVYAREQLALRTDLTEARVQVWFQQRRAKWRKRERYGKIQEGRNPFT
HOXB9 (Homo sapiens, UniProt P17482 171-250, R186Q), sequence (P17482 171-250 R186Q): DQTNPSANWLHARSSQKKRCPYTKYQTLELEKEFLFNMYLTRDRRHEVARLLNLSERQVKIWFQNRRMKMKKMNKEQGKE
ALX3 (Homo sapiens, UniProt O95076 139-225), sequence (O95076 139-225): as the sequence (O95076 139-225 N203Q) above, with Q65N counted along it
HOXB9 (Homo sapiens, UniProt P17482 171-250), sequence (P17482 171-250): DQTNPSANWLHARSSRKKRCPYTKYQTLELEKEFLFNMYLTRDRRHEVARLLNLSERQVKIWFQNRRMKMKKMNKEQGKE
HOXB9 (Homo sapiens, UniProt P17482 171-250, T197M), sequence (P17482 171-250 T197M): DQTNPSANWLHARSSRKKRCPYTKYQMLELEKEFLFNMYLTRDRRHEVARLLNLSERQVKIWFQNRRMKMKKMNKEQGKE
ALX3 (Homo sapiens, UniProt O95076 139-225, L168V), sequence (O95076 139-225 L168V): as the sequence (O95076 139-225 N203Q) above, with L30V, Q65N counted along it
HOXA2 (Homo sapiens, UniProt O43364 129-215, R185T), sequence (O43364 129-215 R185T): as the sequence (O43364 129-215) above, with R57T counted along it
ALX3 (Homo sapiens, UniProt O95076 139-225, L168Q), sequence (O95076 139-225 L168Q): as the sequence (O95076 139-225 N203Q) above, with L30Q, Q65N counted along it
ALX3 (Homo sapiens, UniProt O95076 139-225, N203S), sequence (O95076 139-225 N203S): as the sequence (O95076 139-225 N203Q) above, with Q65S counted along it

CCAGGGGC
binding signal (CRX [1]): 7.85 upbm affinity estimate (log intensity, higher = more binding, comparable within an allelic series)
binding signal (HOXB9 [2]): 8.38 upbm affinity estimate (log intensity, higher = more binding, comparable within an allelic series)
binding signal (SIX6 [3]): 8.79 upbm affinity estimate (log intensity, higher = more binding, comparable within an allelic series)
binding signal (SIX6 [4]): 8.71 upbm affinity estimate (log intensity, higher = more binding, comparable within an allelic series)
binding signal (SIX6 [5]): 8.85 upbm affinity estimate (log intensity, higher = more binding, comparable within an allelic series)
binding signal (SIX6 [6]): 8.79 upbm affinity estimate (log intensity, higher = more binding, comparable within an allelic series)
binding signal (SIX6 [7]): 8.77 upbm affinity estimate (log intensity, higher = more binding, comparable within an allelic series)
binding signal (SIX6 [8]): 8.78 upbm affinity estimate (log intensity, higher = more binding, comparable within an allelic series)
binding signal (SIX6 [9]): 8.85 upbm affinity estimate (log intensity, higher = more binding, comparable within an allelic series)
binding signal (SIX6 [10]): 8.91 upbm affinity estimate (log intensity, higher = more binding, comparable within an allelic series)
binding signal (HOXA2 [11]): 7.15 upbm affinity estimate (log intensity, higher = more binding, comparable within an allelic series)
binding signal (HOXB9 [12]): 8.33 upbm affinity estimate (log intensity, higher = more binding, comparable within an allelic series)
binding signal (SIX6 [13]): 8.83 upbm affinity estimate (log intensity, higher = more binding, comparable within an allelic series)
binding signal (CRX [14]): 7.94 upbm affinity estimate (log intensity, higher = more binding, comparable within an allelic series)
binding signal (ALX3 [15]): 7.67 upbm affinity estimate (log intensity, higher = more binding, comparable within an allelic series)
binding signal (SIX6 [16]): 8.82 upbm affinity estimate (log intensity, higher = more binding, comparable within an allelic series)
binding signal (HOXA2 [17]): 10.2 upbm affinity estimate (log intensity, higher = more binding, comparable within an allelic series)
binding signal (SIX6 [18]): 8.8 upbm affinity estimate (log intensity, higher = more binding, comparable within an allelic series)
binding signal (ALX3 [19]): 7.59 upbm affinity estimate (log intensity, higher = more binding, comparable within an allelic series)
binding signal (SIX6 [20]): 8.88 upbm affinity estimate (log intensity, higher = more binding, comparable within an allelic series)
binding signal (ALX3 [21]): 7.73 upbm affinity estimate (log intensity, higher = more binding, comparable within an allelic series)
binding signal (SIX6 [22]): 8.84 upbm affinity estimate (log intensity, higher = more binding, comparable within an allelic series)
binding signal (HOXB9 [23]): 8.39 upbm affinity estimate (log intensity, higher = more binding, comparable within an allelic series)
binding signal (ALX3 [24]): 7.75 upbm affinity estimate (log intensity, higher = more binding, comparable within an allelic series)
binding signal (HOXA2 [25]): 10.3 upbm affinity estimate (log intensity, higher = more binding, comparable within an allelic series)
binding signal (CRX [26]): 8.19 upbm affinity estimate (log intensity, higher = more binding, comparable within an allelic series)
binding signal (ALX3 [27]): 7.65 upbm affinity estimate (log intensity, higher = more binding, comparable within an allelic series)
binding signal (HOXA2 [28]): 7.27 upbm affinity estimate (log intensity, higher = more binding, comparable within an allelic series)

ACTAATCG
binding signal (CRX [1]): 12.1 upbm affinity estimate (log intensity, higher = more binding, comparable within an allelic series)
binding signal (VENTX [29]): 11.6 upbm affinity estimate (log intensity, higher = more binding, comparable within an allelic series)
binding signal (VENTX [30]): 12.6 upbm affinity estimate (log intensity, higher = more binding, comparable within an allelic series)
binding signal (VENTX [31]): 11.5 upbm affinity estimate (log intensity, higher = more binding, comparable within an allelic series)
binding signal (HOXA4): 11.2 upbm affinity estimate (log intensity, higher = more binding, comparable within an allelic series)
binding signal (CRX [14]): 11.9 upbm affinity estimate (log intensity, higher = more binding, comparable within an allelic series)
binding signal (CRX [26]): 11.3 upbm affinity estimate (log intensity, higher = more binding, comparable within an allelic series)

TAACCTTA
binding signal (CRX [1]): 9.78 upbm affinity estimate (log intensity, higher = more binding, comparable within an allelic series)
